Hits are enriched below; roughly 27% of the tested compounds scored in any of these assays.
CYP2C19 act = human CYP2C19 activators, primary screen, biochemical, luminescence. Cytochrome P450 2C19 (Homo sapiens), P33261. recombinant CYP2C19, luciferin-H EGE luminescence; hits give high values; 0 = fully inhibited enzyme, 1 = untreated enzyme. activation factor at 5 µM. 96,000 tested, under 10 active. AID 1025, 2008;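 active = activation factor of at least 2 at 5 µM in the primary screen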;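 note: 0 = wells with 2.5 mM tranylcypromine and 1 = vehicle-only wells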
CYP2C9 act = human CYP2C9 activators, primary screen, biochemical, luminescence | Cytochrome P450 2C9 (Homo sapiens), P11712 | recombinant CYP2C9, luciferin-H conversion; hits give high values; factor 1 = untreated enzyme, 0 = blocked | activation factor at 5 µM | actives 1.4% (n = 96,000) | AID 1024, 2008;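 active = activation factor of 2 or more for CYP2C9 at a 5 µM dose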;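 note: 0 = sulfaphenazole-blocked wells and 1 = vehicle-only wells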
CYP2C19 inh = blockers of cytochrome P450 2C19 activity – biochemical, luminescence, ADME assay, primary screen; inhibition, % at 5 µM; actives 21% (n = 96,000); CYP2C19 Supersomes, luciferin-H EGE luminescence, 30 min;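 active = CYP2C19 inhibition above a set limit at 5 µM in the primary screen, cut at about 50% in these data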;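 note: plate controls were negative control wells for no effect and 2.5 mM tranylcypromine positive control for full effect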
CYP2C9 inh = blockers of cytochrome P450 2C9 activity – biochemical, luminescence, ADME assay, primary screen | CYP2C9 Supersomes, luciferin-H conversion | inhibition, % at 5 µM | actives 20% (n = 96,000) | AID 777, 2007;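 active = blocking of liver enzyme CYP2C9 beyond about 50% at 5 µM, limit read from the data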
EphB4 ephrin blk = EphB4-ephrin-B2 interaction antagonists, primary screen, biochemical, TNYL-RAW peptide probe, fluorescence polarization | inhibition, % at 7 µM | Ephrin type-B receptor 4 (Homo sapiens), P54760 | EphB4 LBD / TNYL-RAW-Alexa532 peptide | actives 0.15% (n = 97,000);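 active = inhibition above the screen-wide mean inhibition plus 3 SD, cut at about 15% in these data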;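 note: 0% = DMSO wells and 100% = excess unlabeled TNYL-RAW peptide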
Starred values were filed as active, the others as inactive; · = not tested or not shown.

SMILES	CYP2C19 act	CYP2C9 act	CYP2C19 inh	CYP2C9 inh	EphB4 ephrin blk
CCCn1nnc(NC(=O)c2sc3ccccc3c2Cl)n1	0.4	1.1	60.6*	-7.2	-1.8
COc1ccc(OC)c(N(CC(=O)Nc2ccc3c(c2)OCO3)S(=O)(=O)c2ccccc2)c1	0	0	98.3*	100.0*	5.2
Cc1cc(=O)n2nc(N3CCCC(C(=O)N4CCOCC4)C3)sc2n1 (stereo not drawn)	1.2	1.2	-24.5	-20.9	·
COCCN1C(=O)C(=O)/C(=C(/O)c2cccc(S(=O)(=O)N(C)C)c2)C12C(=O)N(C)c1ccccc12 (stereo not drawn)	1.2	0.2	-15.9	83.5*	2.7
COC(=O)C1=C(C)N(Cc2ccc(OC)c(OC)c2)C(=O)C1	0.8	1	19.7	-2.6	-3.5
CCC1SC2=NC(C)=C(C(=O)OC)C(c3cccs3)N2C1=O (stereo not drawn)	0.1	0.6	90.4*	44.3	0.4
COC(=O)c1cc(NC(=O)Cc2ccc(OC)c(OC)c2)cc(C(=O)OC)c1	0.9	0.2	11.8	82.1*	-3.1
COC(=O)C1=C(C)NC2=C(C(=O)CC(C)(C)C2)C1c1cn(Cc2ccc(Br)cc2)nc1-c1ccccc1 (stereo not drawn)	0.7	0.3	34.9	70.8*	6.1
COCCCn1c2nc3ccccc3nc2c2c(=O)n(-c3ccccc3OC)cnc21	0.5	0.5	53.7*	49.1	2.6
CCCCC(=O)Nc1ccc(C(=O)N2CCCC(C(=O)OCC)C2)cc1 (stereo not drawn)	0.1	1	91.8*	-1.3	-7.6
CCCCCCSc1ncc(C#N)c(N)n1	0.8	1	18.4	0.9	-10.4
COc1cc(C2C(C#N)=C(N)Oc3cc(N)ccc32)cc(OC)c1OC (stereo not drawn)	·	·	·	·	4.0
COc1ccc(CNC(=O)CCNS(=O)(=O)c2ccc(C)cc2)cc1	0.9	1.3	5.9	-30.9	-0.8
CC(C)=C1C2CC2C2C(C(=O)O)C12 (stereo not drawn)	1	0.9	-0.4	7.2	-1.5
Cc1ccc(CNc2oc(C)nc2C#N)cc1	0.7	1	32.0	3.5	6.2
CCN(/N=C/c1cccs1)c1cc(=O)n(C)c(=O)[nH]1	·	·	·	·	-3.3
CCCC(=O)n1nc(-c2ccc(OC)cc2)nc1N	0.5	1	53.3*	-1.1	-1.6
CO/N=C(/CS(=O)(=O)c1ccc(C)cc1)c1ccc(OC)cc1	0	0.8	99.1*	16.7	5.3
O=c1oc(Nc2ccc(F)cc2)nc2ccccc12	0.8	0.7	18.8	29.6	-10.7
CCCCCn1c(=O)[nH]c2cc(C(=O)N3CCN(Cc4ccc5c(c4)OCO5)CC3)ccc2c1=O	1.1	1	-9.1	-3.6	-4.7
CCCOc1ccc(N)cc1N	0.8	0.7	16.7	32.0	10.6
CCOC(=O)c1c(OCC)[nH]c2ccc(O)cc12	1	1.6	-3.4	-61.8	3.1
CCOC(=O)C(NC(=O)c1ccccc1)(Nc1cc(C)on1)C(F)(F)F (stereo not drawn)	0.4	0.6	62.2*	39.4	11.9
COC(=O)C1=C(C)N(CCc2ccc(OC)c(OC)c2)C(=O)C1	0.4	0.8	64.7*	16.3	9.1
Cc1cc(=O)c2cc(Br)ccc2[nH]1	0.8	0.5	23.2	51.5*	-1.6
SMILES	CYP2C19 act	CYP2C9 act	CYP2C19 inh	CYP2C9 inh	EphB4 ephrin blk
O=C1C=C(NCC2CCCO2)CC(c2ccccc2)C1 (stereo not drawn)	0.3	1	73.0*	-2.7	6.2
C=CCc1c(C)nc(C)nc1N/N=C/c1ccccc1	0.9	0.7	10.9	32.5	-5.0
Cc1ccc(C(c2nnnn2CCc2ccccc2)N2CCC(C)CC2)cc1 (stereo not drawn)	·	·	·	·	1.5
OCCN(CCO)c1ncnc2c1sc1nc(N3CCOCC3)c3c(c12)CCCC3	0.2	0.1	80.9*	89.3*	0.2
CCN(CC)c1ccc(C(NC(C)=O)NC(C)=O)cc1	1	1	1.2	1.5	3.6
COc1cccc(CNC(=O)C2CCCN(S(=O)(=O)c3cnc[nH]3)C2)c1 (stereo not drawn)	0.1	0.2	91.5*	77.1*	-4.4
CC(=O)N=C1SC2CS(=O)(=O)CC2N1c1cccc(Cl)c1Cl (stereo not drawn)	0.9	0.3	11.1	66.5*	-6.1
COc1ccc2[nH]c(=O)c(CN(Cc3cccnc3)C(=O)Nc3ccccc3)cc2c1	0.1	0.1	87.8*	88.3*	·
O=C(CNC(=O)c1ccccc1F)NC1CC1	·	·	·	·	-0.6
COc1cc2c(cc1NC(=O)Nc1cccc(C)c1)oc1ccccc12	1	1	-2.9	-3.2	-1.1
O=C(N/C(=N\O)c1ccccc1)Nc1ccc(Cl)cc1	0.4	0.4	64.0*	56.4*	-1.5
O=C(C1CCC(CNS(=O)(=O)c2cccs2)CC1)N1CCCCC1 (stereo not drawn)	0.9	0.8	12.7	19.3	-1.3
O=C(c1ccc2c(c1)OCO2)[C@@H]1[C@@H]2C(=O)N(C3CCCCC3)C(=O)[C@@H]2C2c3ccccc3C=CN21 (stereo partly drawn)	0.4	0.2	58.1*	76.3*	2.6
O=C(CSC1=NC(=O)C(c2ccccc2)C(=O)N1)Nc1ccccc1Cl (stereo not drawn)	1.2	0.7	-19.6	26.2	2.5
CC(C)CCNC(=O)Cc1c(C(=O)O)[nH]c2ccc(Cl)cc12	0.7	0.6	29.6	42.3	5.9
Cc1ccc(-c2cc(C(F)F)n3ncc(C(=O)N4CCCc5ccccc54)c3n2)cc1	·	·	·	·	7.7
Cc1cc(C)nc(Nc2n[nH]c(COc3ccc(Cl)cc3)n2)n1	1.1	1	-9.5	-4.7	-3.1
Cc1nc(SCC(=O)Nc2ccc(F)cc2)c2oc3ccccc3c2n1	0.6	0.2	40.2	84.5*	-4.9
O=C(NCCCN1CCOCC1)c1cc2cc(Br)ccc2oc1=O	1	1	-0.7	-0.6	2.3
Cc1cc(C)c(C#N)c(N2CCOCC2)n1	·	·	·	·	3.3
CN(C(=O)OCc1ccccc1)C(CC(N)=O)C(=O)O (stereo not drawn)	1	1	-3.9	0.1	2.2
COc1cc(C)c(Cl)cc1S(=O)(=O)n1ccnc1C	0.1	1.5	92.4*	-52.3	9.0
COc1ccc2nc(SCC(=O)Nc3ccccc3C)[nH]c2c1	0.3	0.1	67.7*	87.8*	-0.4
CCCNC(=O)c1[nH]c(C)c(C(C)=O)c1C	0.9	0.8	12.5	19.4	2.5
COc1cccc(-c2cc3c(=O)n(-c4ccccc4)c(=S)[nH]c3s2)c1	1.1	0.9	-12.8	7.2	5.9
O=C(NCC1CCCO1)/C(=C\c1ccc(Cl)cc1)NC(=O)c1ccccc1 (stereo not drawn)	0.9	0.9	11.6	5.7	-0.7
CCNC(=S)NNC(=O)c1cccnc1	·	·	·	·	-0.8
COC(=O)c1ccc(Cl)c(NC(=O)NC23CC4CC(CC(C4)C2)C3)c1	0.3	0.2	68.0*	81.7*	-2.2
CC(=O)NC12CC3CC(C1)CC(C(=O)Nc1nccs1)(C3)C2	0.2	0.4	84.7*	55.7*	-10.5
CCCc1noc2c1/C(=N\O)CC(c1ccccc1)C2 (stereo not drawn)	·	·	·	·	6.6
